According to the supplement of paper PMC8728848:
Shown is part of a subset that was picked to be rich in the strongest signals.

Experiments:
Assay in all cases: glycan array binding signal (z-score within array); higher = stronger binding
Conditions in all cases: glycan notation: IUPAC condensed, linker removed
[1] = molecular target: Fuc(a1-2)Gal(b1-3)GlcNAc(b1-3)[Fuc(a1-2)Gal(b1-3)GlcNAc(b1-6)]GalNAc
Summary of the method: (§1)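 Negative Z-scores can be read as non-binding. The Z-score is calculated within each array and then averaged across arrays of one protein sequence at different concentrations or buffers and across linkers. Arrays, 3228 in all, were curated from the Consortium for Functional Glycomics database and kept only where the protein sequence was available.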

[2] = molecular target: Fuc(a1-2)Gal(b1-4)Fuc(a1-3)]GlcNAc(b1-2)Man(a1-3)[Fuc(a1-2)Gal(b1-4)[Fuc(a1-3)]GlcNAc(b1-2)Man(a1-6)]Man(b1-4)GlcNAc(b1-4)GlcNAc
Summary of the method: as §1

[3] = molecular target: Fuc(a1-2)Gal(b1-4)GlcNAc(b1-2)Man(a1-3)[Fuc(a1-2)Gal(b1-4)GlcNAc(b1-2)Man(a1-6)]Man(b1-4)GlcNAc(b1-4)GlcNAc
Summary of the method: as §1

[4] = molecular target: Fuc(a1-2)Gal(b1-4)[Fuc(a1-3)]GlcNAc(b1-2)Man(a1-3)[Fuc(a1-2)Gal(b1-4)[Fuc(a1-3)]GlcNAc(b1-2)Man(a1-6)]Man(b1-4)GlcNAc(b1-4)[Fuc(a1-6)]GlcNAc
Summary of the method: as §1

[5] = molecular target: Fuc(a1-2)Gal(b1-4)[Fuc(a1-3)]GlcNAc(b1-3)Gal(b1-4)[Fuc(a1-3)]GlcNAc
Summary of the method: as §1

[6] = molecular target: Fuc(a1-2)[Gal(a1-3)]Gal(b1-3)GalNAc(b1-3)Gal(a1-4)Gal(b1-4)Glc
Summary of the method: as §1

[7] = molecular target: Fuc(a1-2)[Gal(a1-3)]Gal(b1-4)Glc
Summary of the method: as §1

[8] = molecular target: Fuc(a1-2)[Gal(a1-3)]Gal(b1-4)[Fuc(a1-3)]Glc
Summary of the method: as §1

[9] = molecular target: Fuc(a1-2)[GalNAc(a1-3)]Gal
Summary of the method: as §1

[10] = molecular target: Fuc(a1-2)[GalNAc(a1-3)]Gal(b1-3)GlcNAc(b1-3)GalNAc
Summary of the method: as §1

[11] = molecular target: Fuc(a1-2)[GalNAc(a1-4)]Gal(b1-4)GlcNAc
Summary of the method: as §1

[12] = molecular target: Fuc(a1-3)[Gal(b1-4)]GlcNAc(b1-3)Gal(b1-4)[Fuc(a1-3)]GlcNAc
Summary of the method: as §1

[13] = molecular target: Gal(b1-3)GalNAc(b1-3)Gal(a1-4)Gal(b1-4)Glc
Summary of the method: as §1

[14] = molecular target: Gal(b1-3)GlcNAc(b1-3)Gal(b1-4)Glc
Summary of the method: as §1

[15] = molecular target: Gal(b1-3)[Fuc(a1-4)]GlcNAc(b1-2)Man(a1-3)[Gal(b1-3)[Fuc(a1-4)]GlcNAc(b1-2)Man(a1-6)]Man(b1-4)GlcNAc(b1-4)[Fuc(a1-6)]GlcNAc
Summary of the method: as §1

[16] = molecular target: Gal(b1-4)GlcNAc(b1-3)Gal(b1-4)Glc
Summary of the method: as §1

[17] = molecular target: Gal(b1-4)GlcNAc(b1-3)Gal(b1-4)GlcNAc(b1-2)[Gal(b1-4)GlcNAc(b1-3)Gal(b1-4)GlcNAc(b1-6)]Man(a1-6)[Gal(b1-4)GlcNAc(b1-3)Gal(b1-4)GlcNAc(b1-2)Man(a1-3)]Man(b1-4)GlcNAc(b1-4)[Fuc(a1-6)]GlcNAc
Summary of the method: as §1

[18] = molecular target: Gal(b1-4)GlcNAc(b1-3)Gal(b1-4)GlcNAc(b1-3)Gal(b1-4)GlcNAc(b1-3)Gal(b1-4)GlcNAc(b1-2)[Gal(b1-4)GlcNAc(b1-3)Gal(b1-4)GlcNAc(b1-3)Gal(b1-4)GlcNAc(b1-3)Gal(b1-4)GlcNAc(b1-6)]Man(a1-6)[Gal(b1-4)GlcNAc(b1-3)Gal(b1-4)GlcNAc(b1-3)Gal(b1-4)GlcNAc(b1-3)Gal(b1-4)GlcNAc(b1-2)Man(a1-3)]Man(b1-4)GlcNAc(b1-4)[Fuc(a1-6)]GlcNAc
Summary of the method: as §1

[19] = molecular target: Gal(b1-4)GlcNAc(b1-3)Gal(b1-4)GlcNAc(b1-3)Gal(b1-4)GlcNAc(b1-3)Gal(b1-4)GlcNAc(b1-3)Gal(b1-4)GlcNAc(b1-2)[Gal(b1-4)GlcNAc(b1-3)Gal(b1-4)GlcNAc(b1-3)Gal(b1-4)GlcNAc(b1-3)Gal(b1-4)GlcNAc(b1-3)Gal(b1-4)GlcNAc(b1-6)]Man(a1-6)[Gal(b1-4)GlcNAc(b1-3)Gal(b1-4)GlcNAc(b1-3)Gal(b1-4)GlcNAc(b1-3)Gal(b1-4)GlcNAc(b1-3)Gal(b1-4)GlcNAc(b1-2)Man(a1-3)]Man(b1-4)GlcNAc(b1-4)[Fuc(a1-6)]GlcNAc
Summary of the method: as §1

[20] = molecular target: Gal(b1-4)GlcNAc(b1-3)[Fuc(a1-3)GlcNAc(b1-6)]Gal(b1-4)Glc
Summary of the method: as §1

[21] = molecular target: Gal6P(b1-4)GlcNAc
Summary of the method: as §1

[22] = molecular target: Gal6S(b1-4)GlcNAc6S
Summary of the method: as §1

[23] = molecular target: GalNAc(b1-3)Gal(a1-6)Gal(b1-4)Glc
Summary of the method: as §1

[24] = molecular target: GalNAc(b1-4)GlcNAc
Summary of the method: as §1

[25] = molecular target: GalNAc(b1-4)GlcNAc(b1-2)Man
Summary of the method: as §1

[26] = molecular target: GalNAc(b1-4)GlcNAc(b1-3)GalNAc(b1-4)GlcNAc
Summary of the method: as §1

[27] = molecular target: Glc(b1-4)Glc
Summary of the method: as §1

[28] = molecular target: GlcNAc(a1-4)Gal(b1-4)GlcNAc
Summary of the method: as §1

[29] = molecular target: GlcNAc(a1-4)Gal(b1-4)GlcNAc(b1-3)Gal(b1-4)Glc
Summary of the method: as §1

[30] = molecular target: GlcNAc(a1-4)Gal(b1-4)GlcNAc(b1-3)Gal(b1-4)GlcNAc(b1-3)Gal(b1-4)GlcNAc
Summary of the method: as §1

[31] = molecular target: GlcNAc(b1-3)Gal(b1-4)GlcNAc(b1-2)Man(a1-3)[GlcNAc(b1-3)Gal(b1-4)GlcNAc(b1-2)Man(a1-6)]Man(b1-4)GlcNAc(b1-4)[Fuc(a1-6)]GlcNAc
Summary of the method: as §1

[32] = molecular target: GlcNAc(b1-3)Gal(b1-4)GlcNAc(b1-3)Gal(b1-4)GlcNAc
Summary of the method: as §1

[33] = molecular target: GlcNAc(b1-3)Gal(b1-4)GlcNAc(b1-3)GalNAc
Summary of the method: as §1

[34] = molecular target: GlcNAc(b1-4)GlcNAc(b1-4)GlcNAc
Summary of the method: as §1

[35] = molecular target: GlcNAc(b1-4)GlcNAc(b1-4)GlcNAc(b1-4)GlcNAc(b1-4)GlcNAc
Summary of the method: as §1

[36] = molecular target: GlcNAc(b1-4)GlcNAc(b1-4)GlcNAc(b1-4)GlcNAc(b1-4)GlcNAc(b1-4)GlcNAc
Summary of the method: as §1

[37] = molecular target: Neu5Ac(a2-3)Gal(b1-4)GlcNAc(b1-2)Man
Summary of the method: as §1

[38] = molecular target: Neu5Ac(a2-3)Gal(b1-4)GlcNAc(b1-3)Gal(b1-4)GlcNAc(b1-3)GalNAc
Summary of the method: as §1

[39] = molecular target: Neu5Ac(a2-3)Gal(b1-4)GlcNAc(b1-3)Gal(b1-4)GlcNAc(b1-3)[Neu5Ac(a2-3)Gal(b1-4)GlcNAc(b1-3)Gal(b1-4)GlcNAc(b1-6)]GalNAc
Summary of the method: as §1

[40] = molecular target: Neu5Ac(a2-6)Gal(b1-4)GlcNAc(b1-2)[Neu5Ac(a2-6)Gal(b1-4)GlcNAc(b1-4)]Man(a1-3)[GlcNAc(b1-4)][Neu5Ac(a2-6)Gal(b1-4)GlcNAc(b1-2)[Neu5Ac(a2-6)Gal(b1-4)GlcNAc(b1-6)]Man(a1-6)]Man(b1-4)GlcNAc(b1-4)GlcNAc
Summary of the method: as §1

[41] = molecular target: Neu5Ac(a2-6)Gal(b1-4)GlcNAc(b1-3)Gal(b1-4)GlcNAc(b1-6)[Gal(b1-3)]GalNAc
Summary of the method: as §1

[42] = molecular target: Neu5Ac(a2-6)Gal(b1-4)GlcNAc(b1-6)GalNAc
Summary of the method: as §1

[43] = molecular target: Neu5Ac(a2-6)Gal(b1-4)GlcNAc6S
Summary of the method: as §1

[44] = molecular target: Neu5Ac(a2-6)GlcNAc(b1-4)GlcNAc(b1-4)GlcNAc
Summary of the method: as §1

[45] = molecular target: Neu5Ac(a2-8)Neu5Ac(a2-8)Neu5Ac(a2-3)Gal(b1-4)Glc
Summary of the method: as §1

[46] = molecular target: Neu5Gc(a2-6)GalNAc
Summary of the method: as §1

B1: WGA (Triticum vulgare) (protein)
chain: QRCGEQGSNMECPNNLCCSQYGYCGMGGDYCGKGCQNGACWTSKRCGSQAGGATCPNNHCCSQYGHCGFGAEYCGAGCQGGPCRADIKCGSQSGGKLCPNNLCCSQWGFCGLGSEFCGGGCQSGACSTDKPCGKDAGGRVCTNNYCCSKWGSCGIGPGYCGAGCQSGGCDAVFAGAITANSTLLAE
With B1 the “glycan array binding signal (z-score)” value [1] was -0.344, the “glycan array binding signal (z-score)” value [2] was -0.173 and the “glycan array binding signal (z-score)” value [3] was -0.197. The “glycan array binding signal (z-score)” value [4] was -0.297, the “glycan array binding signal (z-score)” value [5] was -0.365 and the “glycan array binding signal (z-score)” value [6] was -0.364. For the same binder, the “glycan array binding signal (z-score)” value [7] was -0.359, the “glycan array binding signal (z-score)” value [8] was -0.309 and the “glycan array binding signal (z-score)” value [9] was -0.082. For the same binder, the “glycan array binding signal (z-score)” value [10] was -0.299, the “glycan array binding signal (z-score)” value [11] was 3 and the “glycan array binding signal (z-score)” value [12] was -0.381. For the same binder, the “glycan array binding signal (z-score)” value [13] was -0.328, the “glycan array binding signal (z-score)” value [14] was -0.373 and the “glycan array binding signal (z-score)” value [15] was -0.172. For the same binder, the “glycan array binding signal (z-score)” value [16] was -0.341, the “glycan array binding signal (z-score)” value [17] was -0.132 and the “glycan array binding signal (z-score)” value [18] was 0.022. The “glycan array binding signal (z-score)” value [19] was 0.244, the “glycan array binding signal (z-score)” value [20] was -0.275 and the “glycan array binding signal (z-score)” value [21] was -0.418. For the same binder, the “glycan array binding signal (z-score)” value [22] was -0.371, the “glycan array binding signal (z-score)” value [23] was -0.316 and the “glycan array binding signal (z-score)” value [24] was 2.78. The “glycan array binding signal (z-score)” value [25] was 2.71, the “glycan array binding signal (z-score)” value [26] was 2.8 and the “glycan array binding signal (z-score)” value [27] was -0.351. For the same binder, the “glycan array binding signal (z-score)” value [28] was 2.77, the “glycan array binding signal (z-score)” value [29] was 2.56 and the “glycan array binding signal (z-score)” value [30] was 3.16. The “glycan array binding signal (z-score)” value [31] was 1.15, the “glycan array binding signal (z-score)” value [32] was 1.71 and the “glycan array binding signal (z-score)” value [33] was -0.359. The “glycan array binding signal (z-score)” value [34] was 3.8, the “glycan array binding signal (z-score)” value [35] was 5.62 and the “glycan array binding signal (z-score)” value [36] was 5.15. The “glycan array binding signal (z-score)” value [37] was -0.304, the “glycan array binding signal (z-score)” value [38] was -0.353 and the “glycan array binding signal (z-score)” value [39] was -0.001. The “glycan array binding signal (z-score)” value [40] was -0.366, the “glycan array binding signal (z-score)” value [41] was -0.248 and the “glycan array binding signal (z-score)” value [42] was -0.307. For the same binder, the “glycan array binding signal (z-score)” value [43] was -0.359, the “glycan array binding signal (z-score)” value [44] was 3.14 and the “glycan array binding signal (z-score)” value [45] was -0.35. The “glycan array binding signal (z-score)” value [46] was -0.324.
